PfHsp40 yeast: rescue of PfHsp40-mediated yeast toxicity; growth rescue, % at 12.5 µM; S. cerevisiae expressing PfHsp40, growth rescue, ATP luminescence; 0.68% of 340,000 active; in the data active = growth rescue above about 28%, passing the limit was not always enough;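 note: yeast W303a lacking pdr1 and pdr3 grown in galactose medium; growth measured after three days at 30 °C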
BioA inh: blocks M. tuberculosis BioA enzyme activity | purified M. tuberculosis BioA enzyme, plate reader | AID 602481 | inhibition, % at 9.99 µM | 0.096% of 360,000 active; in the data active = inhibition above about 40%
FadD28 binding: M. tuberculosis FadD28 bisubstrate binding inhibition; 0.22% of 360,000 active; inhibition, % at 12.5 µM; AID 588549; FadD28 bisubstrate probe binding, fluorescence polarization; in the data active = inhibition above about 8.5%, passing the limit was not always enough
PrP UTR inh: suppresses PrP 5' UTR mRNA reporter expression; cell-based PrP 5' UTR mRNA reporter, plate reader; inhibition, % (concentration not given with the values); 0.35% of 340,000 active; in the data active = inhibition above about 52%; note: 0 = median of the neutral control wells
TcdB GH inh: inhibitors of Clostridioides difficile toxin B glycohydrolase; P18177; TcdB glycohydrolase enzymatic assay, plate reader; inhibition, % at 9.99 µM; 0.24% of 350,000 active; in the data active = inhibition above about 10%
Target sequence (P18177 whole entry, looked up): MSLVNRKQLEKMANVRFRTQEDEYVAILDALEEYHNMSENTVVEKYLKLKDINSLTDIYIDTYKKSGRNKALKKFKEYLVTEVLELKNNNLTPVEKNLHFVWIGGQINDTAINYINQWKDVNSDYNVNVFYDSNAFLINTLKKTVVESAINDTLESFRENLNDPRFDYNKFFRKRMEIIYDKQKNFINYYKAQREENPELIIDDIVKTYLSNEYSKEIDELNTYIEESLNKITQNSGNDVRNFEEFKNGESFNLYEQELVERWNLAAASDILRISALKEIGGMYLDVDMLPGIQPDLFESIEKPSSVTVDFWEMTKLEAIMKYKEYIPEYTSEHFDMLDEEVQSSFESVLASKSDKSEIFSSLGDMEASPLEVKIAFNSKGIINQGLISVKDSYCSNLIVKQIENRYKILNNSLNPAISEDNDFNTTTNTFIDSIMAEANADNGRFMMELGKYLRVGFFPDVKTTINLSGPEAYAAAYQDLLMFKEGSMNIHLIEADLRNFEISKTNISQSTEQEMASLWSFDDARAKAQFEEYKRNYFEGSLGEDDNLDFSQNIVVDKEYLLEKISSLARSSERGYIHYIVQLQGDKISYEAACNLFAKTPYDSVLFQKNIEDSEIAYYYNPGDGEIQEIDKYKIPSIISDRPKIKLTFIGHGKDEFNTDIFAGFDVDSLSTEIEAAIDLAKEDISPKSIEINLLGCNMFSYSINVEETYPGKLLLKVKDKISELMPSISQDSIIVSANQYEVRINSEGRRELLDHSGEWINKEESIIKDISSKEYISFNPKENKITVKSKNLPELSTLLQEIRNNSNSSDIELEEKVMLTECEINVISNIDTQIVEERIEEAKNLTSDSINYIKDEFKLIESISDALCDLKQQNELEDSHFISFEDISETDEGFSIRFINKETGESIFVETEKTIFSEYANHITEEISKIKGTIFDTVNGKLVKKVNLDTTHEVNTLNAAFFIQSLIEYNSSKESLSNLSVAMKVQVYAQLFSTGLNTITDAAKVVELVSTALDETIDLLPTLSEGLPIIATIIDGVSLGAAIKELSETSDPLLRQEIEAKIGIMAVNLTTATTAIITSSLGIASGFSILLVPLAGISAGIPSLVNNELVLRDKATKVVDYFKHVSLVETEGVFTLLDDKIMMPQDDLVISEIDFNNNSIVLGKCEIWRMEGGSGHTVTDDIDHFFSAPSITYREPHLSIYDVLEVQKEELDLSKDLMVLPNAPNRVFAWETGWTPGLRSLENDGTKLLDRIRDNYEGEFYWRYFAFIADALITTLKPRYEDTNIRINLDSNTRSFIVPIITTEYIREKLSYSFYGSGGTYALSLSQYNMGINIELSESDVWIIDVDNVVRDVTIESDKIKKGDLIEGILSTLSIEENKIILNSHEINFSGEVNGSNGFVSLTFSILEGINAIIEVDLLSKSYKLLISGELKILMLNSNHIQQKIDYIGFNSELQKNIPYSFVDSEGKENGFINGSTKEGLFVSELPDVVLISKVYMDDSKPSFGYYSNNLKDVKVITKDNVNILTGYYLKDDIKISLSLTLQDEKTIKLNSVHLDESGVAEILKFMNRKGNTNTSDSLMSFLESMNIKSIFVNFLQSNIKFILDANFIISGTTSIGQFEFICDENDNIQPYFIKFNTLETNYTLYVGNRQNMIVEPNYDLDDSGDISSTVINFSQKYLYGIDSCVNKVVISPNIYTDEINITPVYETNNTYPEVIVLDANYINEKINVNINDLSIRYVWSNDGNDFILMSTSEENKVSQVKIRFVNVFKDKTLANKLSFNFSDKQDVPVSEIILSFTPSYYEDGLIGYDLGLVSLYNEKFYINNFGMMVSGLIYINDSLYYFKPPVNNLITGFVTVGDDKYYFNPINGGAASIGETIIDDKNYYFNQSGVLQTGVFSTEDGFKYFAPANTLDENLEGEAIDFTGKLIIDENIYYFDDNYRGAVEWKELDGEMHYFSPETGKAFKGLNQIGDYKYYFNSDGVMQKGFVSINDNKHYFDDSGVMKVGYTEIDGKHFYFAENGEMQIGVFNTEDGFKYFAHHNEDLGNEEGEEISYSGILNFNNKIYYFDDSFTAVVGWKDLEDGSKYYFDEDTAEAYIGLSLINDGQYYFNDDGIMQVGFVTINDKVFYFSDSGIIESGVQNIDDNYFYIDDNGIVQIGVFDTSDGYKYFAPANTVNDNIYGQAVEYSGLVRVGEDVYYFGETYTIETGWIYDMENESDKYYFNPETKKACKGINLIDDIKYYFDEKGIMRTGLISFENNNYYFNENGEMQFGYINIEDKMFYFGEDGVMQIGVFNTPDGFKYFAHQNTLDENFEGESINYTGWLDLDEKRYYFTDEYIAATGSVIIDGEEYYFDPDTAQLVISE
* hit, by the source's call; ? = inconclusive; . = not tested or not shown; ! = not active in a repeat. Shown are actives, neighbours in structure and some others; about 1.1% of the full set was active somewhere.

SMILES	PfHsp40 yeast	BioA inh	FadD28 binding	PrP UTR inh	TcdB GH inh
COc1cccc(-c2ccc3c(c2)[C@H]2[C@H](CCN2S(=O)(=O)c2ccc(F)cc2)[C@H](CO)N3C)c1	.	.	.	.	0
C[C@@H]1CCCCO[C@@H](CN(C)S(=O)(=O)c2cccs2)[C@H](C)CN([C@H](C)CO)C(=O)c2cc(NC(=O)NC3CCCCC3)ccc2O1	.	-5	.	.	.
CCNC(=O)[C@@H]1[C@@H](CO)[C@@H]2Cn3c(ccc(-c4ccccc4F)c3=O)[C@@H]2N1C	.	1	.	.	0
CN(C)CCCNC(=O)C[C@H]1CC[C@H]2[C@H](COc3ccc(NS(C)(=O)=O)cc3C(=O)N2C)O1	.	-1	.	.	0
CCN(CC)c1ccc(/C=N/NC(=O)c2cccc(S(=O)(=O)Nc3ccccc3OC)c2)c(O)c1	105*	.	4	52	1
CN1c2ccc(-c3ccccc3)cc2[C@@H]2[C@@H](CCN2C(=O)CN2CCOCC2)[C@@H]1CO	.	5	.	.	12*
CN(C)[C@@H]1C(=O)C(C(N)=O)=C(O)[C@@]2(O)C(=O)C3=C(O)c4c(O)cccc4[C@@](C)(O)C3[C@H](O)C12 (some centres undefined)	?	0	31*!	-53	-5
Cc1oc2cc(Br)c(O)c(Br)c2c1-c1ccccc1	97*	-4	0	-38	.
CCCCCCCCCCCCCCCC[N+](C)(C)CC	5	23	19*	-20	2
C[C@@H]1CN([C@@H](C)CO)C(=O)c2cc(NC(=O)Cc3ccccc3)ccc2O[C@@H](C)CCCCO[C@@H]1CN(C)C(=O)C1CCCCC1	.	2	.	.	0
COc1ccc(/C=C/C(=O)N(C)Cc2cccs2)cc1S(=O)(=O)N1CCOCC1	-1	0	26*	1	-1
O=C(NCCSc1ccc(Cl)cc1)c1ccc(CN2CCOCC2)cc1	0	.	-2	-21	0
Cc1ccc(C)c(NS(=O)(=O)c2ccc(NC(=O)CSc3ccc(Cl)cc3)cc2)c1	-2	.	?	-75	2
CCN(c1ccccc1)S(=O)(=O)c1ccc(C(=O)Nc2nnc(CSC)o2)cc1	40*	0	-4	-14	0
C[C@H](CO)N1C[C@H](C)[C@H](CN(C)C(=O)Cc2ccccc2)OCCCC[C@H](C)Oc2ccc(NS(=O)(=O)c3ccccc3)cc2C1=O	.	0	.	.	0
COC(=O)[C@H](CCSC)NC(=O)c1cc2c(cn1)[nH]c1ccccc12	0	-1	-4	-6	-1
C[C@@H]1CN([C@H](C)CO)C(=O)c2cc(NC(=O)CCCCCC(=O)Nc3ccccc3N)ccc2O[C@@H]1CN(C)S(C)(=O)=O	.	-1	.	.	0
Cc1ccc(NC(=O)c2cc(N3C(=O)CCC3=O)ccc2N2CCOCC2)cc1	0	.	-1	-21	0
O=c1onc(-c2ccccc2)n1Cc1ccc([N+](=O)[O-])cc1	.	1	-2	.	10*
COc1ccc(CN(C)CC(=O)Nc2ccccc2C(F)(F)F)c(OC)c1	-1	-1	-4	-36	.
CCCCCCCCCCOC(=O)Cn1c(COc2ccccc2)[n+](C)c2ccccc21	336*	37	-36	-33	0
Cc1cc(C)c(NC(=O)c2cc3c(nc4sccn43)s2)c(C)c1	66*	0	-5	-13	.
CC1=CC(C)(C)N(S(=O)(=O)c2ccc(C)cc2)c2ccc(C)cc21	165*	0	-4	-37	.
O=C(CCNS(=O)(=O)c1ccccc1)N1CCN(c2ccccc2)CC1	54*	0	0	-9	0
CCNc1ccc(C(=O)OCC)cc1NC(=O)c1cc(S(=O)(=O)N2CCOCC2)ccc1C	113*	0	-2	3	.
SMILES	PfHsp40 yeast	BioA inh	FadD28 binding	PrP UTR inh	TcdB GH inh
O=C(O)C(Cc1ccccc1)n1c(=S)[nH]c2ccccc2c1=O (centres undefined)	0	1	-1	6	1
CS(=O)(=O)Nc1ccc2c(c1)[C@H]1C[C@@H](CC(=O)NCc3ccc(Cl)cc3)O[C@H](CO)[C@H]1O2	.	-3	.	.	1
O=C(Nc1ccc(O)cc1)/C(=C\c1ccncc1)NC(=O)c1ccccc1	0	0	-5	-62	24*
COc1cccc(CNC(=O)C[C@@H]2CC[C@H](NS(=O)(=O)c3ccccc3OC)[C@H](CO)O2)c1	.	0	.	.	0
CC(C)(C)c1ccc(/C=N/Nc2ccc(C(=O)O)cc2)cc1	1	0	7	10	-1
CCN(CC)c1ccc(/C=N/NC(=O)c2ccc3nc[nH]c3c2)c(O)c1	-1	-1	27*	11	.
CC(C)NC(=O)CSc1nc(-c2ccccc2)cs1	0	.	-3	-79	0
C[C@@H]1CCCCO[C@@H](CN(C)Cc2ccc(C(=O)O)cc2)[C@H](C)CN([C@@H](C)CO)C(=O)c2cc(NC(=O)Nc3ccc(F)cc3)ccc2O1	.	4	.	.	-3
O=C(Nc1ccc(NC(=O)c2cc([N+](=O)[O-])ccc2N2CCOCC2)cc1)c1cccs1	-1	-2	12*	-16	1
O=C(Nc1ccc(C2=NCCN2)cc1)c1ccc(C(=O)Nc2ccc(C3=NCCN3)cc2)c(Cl)c1	234*	0	-1	-18	1
Cc1ccc(-n2c(Cl)c(Cl)nc(Cl)c2=O)cc1	42*	.	-1	-79	.
CCC(=O)N(C)C[C@H]1Oc2cc(-c3ccccc3C)ccc2S(=O)(=O)N([C@@H](C)CO)C[C@@H]1C	.	1	.	.	1
C[C@H]1CN([C@@H](C)CO)S(=O)(=O)c2ccc(C#Cc3ccccc3)cc2O[C@H]1CN(C)C(=O)Cc1ccccn1	.	-1	.	.	0
Oc1ccc(/C=N/Nc2ncnc3nc[nH]c23)cc1	0	-1	-1	.	10*
CO[C@@H]1CN(C)C(=O)c2ccc(NS(C)(=O)=O)cc2OC[C@H](C)N(Cc2ccccn2)C[C@H]1C	.	.	.	.	0
COc1ccc(NC(=O)c2cc([N+](=O)[O-])ccc2O)cc1	-3	.	2	87*	9
Cc1ccc(SCCC(=O)N2CCCC2)cc1	42*	0	-3	-39	.
COc1c(CC=C(C)C)c(O)cc2oc(=O)c3c4ccc(O)cc4oc3c12	.	0	2	.	.
CCOc1ccc(S(=O)(=O)n2cc(F)c(=O)[nH]c2=O)cc1	144*	.	0	-18	-2
CCOC(=O)N1CCN(S(=O)(=O)c2ccc(C(=O)NNc3nc4c(C)cc(C)cc4s3)cc2)CC1	.	-1	15*	.	1
CCc1ccc(/C=C/C(=O)C2C(=O)c3ccccc3C2=O)cc1	0	.	13*	18	.
N=C(N)c1ccc(OCCCCCOc2ccc(C(=N)N)cc2)cc1	112*	-3	1	0	1
O=C(Nc1ncccc1O)c1cccc(S(=O)(=O)N2CCCC2)c1	1	-1	-2	-14	-2
O=C(NNC(=O)c1cccc2ccccc12)c1ccccc1O	29*	1	1	-7	1
CCN1CCN(Cc2ccc(NC(=O)c3cc(NC(=O)c4cc(-c5ccc(OC)cc5)n[nH]4)cc(OC)c3)cc2C(F)(F)F)CC1	-2	0	67*	-20	2
N#C[C@H]1[C@H](c2ccccc2-c2cccc(F)c2)[C@@H](CO)N1C(=O)Cc1cccnc1	.	.	.	.	0

Assay outcomes deposited in PubChem by Broad Institute.
